About 5,800 (36%) of roughly 16,000 compounds were called active. Not shown: some 23% with an inconclusive outcome. Some of the results follow. Values without a mark were called inactive. Calls come from the whole dose curve; as a rule, active = well fitted curve in the direction sought with a large enough effect; inconclusive = small, poorly fitted or top-dose-only effect, or effect the other way; inactive = no such curve, though single readings can be large or run the other way.
Each compound was assayed against Cytochrome P450 2C19 (Homo sapiens) (UniProt P33261) (assay: Cytochrome panel assay with activity outcomes). Settings: recombinant CYP, pro-luciferin dealkylation, luminescence, p450-cyp2c19; series mostly up to 57.1 µM.
% is set by controls: 0 for no effect and ±100 for the full control effect.

Cytochrome P450 2C19 (Homo sapiens), sequence (P33261 whole entry, looked up): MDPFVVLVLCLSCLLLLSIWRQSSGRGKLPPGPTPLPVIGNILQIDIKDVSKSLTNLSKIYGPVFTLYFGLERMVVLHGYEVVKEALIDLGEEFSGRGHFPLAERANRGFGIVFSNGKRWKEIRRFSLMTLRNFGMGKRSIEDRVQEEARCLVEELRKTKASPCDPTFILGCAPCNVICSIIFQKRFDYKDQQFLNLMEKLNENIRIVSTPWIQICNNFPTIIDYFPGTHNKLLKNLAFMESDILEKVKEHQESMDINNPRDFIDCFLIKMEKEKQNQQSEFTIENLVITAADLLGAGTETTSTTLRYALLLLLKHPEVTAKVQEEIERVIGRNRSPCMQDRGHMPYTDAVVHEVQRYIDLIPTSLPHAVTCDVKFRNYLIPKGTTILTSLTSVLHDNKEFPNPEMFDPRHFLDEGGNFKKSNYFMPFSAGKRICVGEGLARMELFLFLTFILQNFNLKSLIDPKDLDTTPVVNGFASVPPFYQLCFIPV

Row | SMILES | AC50 | activity, negative = inhibition
1 | CN(C)C(=C(C#N)C#N)N1CCN(c2ccc(Cl)c(Cl)c2)CC1 | 10 µM (active) | –
2 | O=C(C1=C(O)C(=O)N(Cc2ccco2)C1c1ccccc1)c1cccs1 (centres undefined) | inactive | –
3 | O[C@@H](c1cc(C(F)(F)F)nc2c(Cl)cc(Cl)cc12)[C@@H]1CCCCN1 | – | -14.3% [at 11.4 µM]
4 | COc1ccc(-c2nn3cnnc3s2)cc1OC | 8.91 µM (active) | –
5 | COc1ccc(C(=O)N2CCCCC2)cc1S(=O)(=O)Nc1ccccc1 | inactive | –
6 | CC(=O)NS(=O)(=O)c1ccc(NC(=O)NC2CCCCC2)cc1 | inactive | –
7 | O=C(Nc1ccccc1)C(Cc1ccccc1)NC(=O)C12CC3CC(CC(C3)C1)C2 (centres undefined) | inactive | –
8 | COC(=O)[C@@H]1CC[C@H](C)[C@@H](c2ccc(C)cc2)N1C(=O)c1ccc(/C=N\O[C@@H](C)c2cn([C@H](CO)Cc3ccccc3)nn2)cc1 | 3.98 µM (active) | –
9 | NCCCCNCCCN | inactive | –
10 | N#CCCn1c(=O)c(-c2cccc(C#N)c2)nc2cnc(Oc3cccc(Cl)c3)nc21 | inactive | –
11 | COC(=O)[C@@]1(Cc2ccccc2)[C@H]2c3cc(C(=O)N4CCCC4)n(Cc4ccc(O)c(OC)c4)c3C[C@H]2CN1C(=O)c1ccccc1 | 0.501 µM (active) | –
12 | CC[N+](CC)(CC)CC(=O)Nc1c(C)cccc1C | inactive | –
13 | COc1cccc(-c2nccc(NC3CCNCC3)n2)c1 | inactive | –
14 | Clc1ccc(/C=N/Nc2nnc(-c3ncc[nH]3)c3ccccc23)cc1 | 11.2 µM (active) | –
15 | c1cc(CN2CCCCC2)cc(OCCCNc2nc3ccccc3s2)c1 | inactive | –
16 | COc1ccc(-c2nc3cnc(N4CCN(C)CC4)nc3n(CCC#N)c2=O)cc1 | inactive | –
17 | Cc1cc(C)cc(C(=O)N(NC(=O)Nc2ccc(Cl)cc2)C(C)(C)C)c1 | 1.58 µM (active) | –
18 | CCNc1ncc2ncc(=O)n(C[C@H]3CCCO3)c2n1 | inactive | –
19 | Cc1ccc(NC(=O)NNS(=O)(=O)c2ccc(Br)cc2)cc1 | inactive | –
20 | CCOC(=O)c1cc2c(C)n(-c3ccc(C)cc3)c(C)c2ccc1=O | 14.1 µM (active) | –
21 | CSc1nc(Oc2ccc(=O)[nH]n2)nc(N(C)C)n1 | inactive | –
22 | COc1ccc(Br)cc1C(=O)Nc1ccc(Cc2ccncc2)cc1 | 0.794 µM (active) | –
23 | CC(C)CN1CCCC2(CCN(C(=O)c3cnccn3)CC2)C1 | inactive | –
24 | Cn1c2c(c(=O)n(C)c1=O)CN(CCN1CCNCC1)CN2 | inactive | –

Row | SMILES | AC50 | activity, negative = inhibition
25 | CC1CC(C)CN(CCCNC(=O)C2CCCN(c3nnc(N4CCCC4=O)s3)C2)C1 (centres undefined) | inactive | –
26 | O=C1N(c2ccccc2)c2ccccc2C1(Cc1ccncc1)Cc1ccncc1 | 0.2 µM (active) | –
27 | CC(C)CC1NC(=S)N(C2CCCCC2)C1=O (centres undefined) | 7.94 µM (active) | –
28 | COCC(=O)N1CCC[C@@]2(CCN(C(=O)Nc3cccc(F)c3)C2)C1 | inactive | –
29 | Clc1ccc(CSc2ncnc3c2ncn3[C@@H]2CCCCO2)cc1 | – | -40.6% [at 11.4 µM]
30 | COC(=O)[C@@]1(Cc2ccccc2)[C@H]2c3cc(C(=O)N(C)C)n(Cc4c(CO)[nH]cc(C)c4=O)c3C[C@H]2CN1C(=O)c1ccccc1 | 3.16 µM (active) | –
31 | CCCCNc1ccc(C(=O)OCCOCCOCCOCCOCCOCCOCCOCCOCCOC)cc1 | – | 2.87% [at 25.6 µM]
32 | CCc1nc(SCC(=O)NCCc2ccccc2)c2oc3ccccc3c2n1 | 0.562 µM (active) | –
33 | CC(=O)CCCCn1c(=O)c2c(ncn2C)n(C)c1=O | inactive | –
34 | Cc1ccc(CSc2nnc([C@@H]3CCCN3)o2)cc1 | 7.08 µM (active) | –
35 | CC(=O)c1ccc(-n2nnnc2SCC(=O)Nc2cccc(NC(=O)c3ccco3)c2)cc1 | 3.16 µM (active) | –
36 | Cc1cccc(N(CC(=O)NC2CCCC2)C(=O)c2cc3cc4cccc(C)c4nc3s2)c1C | 3.98 µM (active) | –
37 | C[N+](C)(C)CCCCCNCC12CC3CC(CC(C3)C1)C2 | inactive | –
38 | C[C@@](N)(Cc1c[nH]c2ccccc12)C(=O)O | – | 34.7% [at 11.4 µM]
39 | CCCCC(=O)NC(=S)Nc1cccc(NC(=O)CC)c1 | 10 µM (active) | –
40 | CC(=O)n1c(COS(C)(=O)=O)nc2ccccc21 | – | 6.98% [at 11.4 µM]
41 | Cc1cnc(CNc2ncncc2-c2ccoc2)cn1 | inactive | –
42 | COc1cccc2c1C(=O)c1c(O)c3c(c(O)c1C2=O)C[C@@](O)(C(=O)CO)C[C@H]3O[C@H]1C[C@@H](N)[C@H](O)[C@@H](C)O1.[W] | – | 9.1% [at 11.4 µM]
43 | Cc1ccccc1-c1nccc(NCc2cccs2)n1 | 3.98 µM (active) | –
44 | CCOC(=O)c1c(C)[nH]c(C)c1C(=O)COC(=O)c1cccc(S(=O)(=O)N(CC)CC)c1 | 0.447 µM (active) | –
45 | C=CCc1ccccc1OC[C@H](O)CNC(C)C | inactive | –
46 | Cc1ccc(Cn2cccc(NC(=O)NC3CCCCC3)c2=O)cc1 | 14.1 µM (active) | –
47 | O=C(CSc1nnnn1C1CCCC1)Nc1ccc(F)cc1 | 2 µM (active) | –
48 | O=C1[C@H]2[C@H]3[C@H](O)[C@H](O)C/C(=N/OC[C@@H](O)COCc4ccco4)[C@H]3CC[C@@H]2C(=O)N1C[C@@H]1CCCO1 | – | -12.6% [at 11.4 µM]

Row | SMILES | AC50 | activity, negative = inhibition
49 | CC(C)n1nnnc1SCC(=O)c1ccc2c(c1)OCCO2 | 10 µM (active) | –
50 | C[C@@H]1CN2[C@H](c3ccc(Br)cc3)[C@H](C)CC[C@H]2C(=O)O1 | – | -28.6% [at 11.4 µM]
51 | CN(C)CCNC(=O)C(C(=O)c1ccc(F)cc1)n1ccccc1=O (centres undefined) | inactive | –
52 | Cc1nn(C)c(C)c1CNC(=O)c1cnn2c1NC(c1ccccc1)CC2C(F)(F)F (centres undefined) | inactive | –
53 | CC(C)(C)C(=O)[C@H]([C@@H](c1ccccc1)N1CCOCC1)N1CCOCC1 | – | 27.5% [at 11.4 µM]
54 | O=c1c(-c2cccs2)nc2cnc(N3CCNCC3)nc2n1Cc1cccs1 | 5.01 µM (active) | –
55 | CO/N=C(/CNC(=O)c1ccc(Cl)cc1Cl)c1ccc(Cl)cc1 | 0.398 µM (active) | –
56 | CCCCc1c2ccccc2nc2[nH]c3ccccc3c12 | inactive | –
57 | Cn1c(=N)c(S(=O)(=O)c2ccc(F)cc2)cc2c(=O)n3ccccc3nc21 | 11.2 µM (active) | –
58 | CN1Cc2c(N)cccc2[C@H](c2ccccc2)C1 | inactive | –
59 | c1cncc(CNc2ncncc2-c2cccnc2)c1 | inactive | –
60 | OC(Cc1nc2ccccc2[nH]1)c1ccccc1Cl (centres undefined) | 8.91 µM (active) | –
61 | Cc1ccccc1-c1nc(-n2ccnc2)c2ccccc2n1 | 5.01 µM (active) | –
62 | CCn1c(O)c(/C=N/N=C2CCCC2)c2ccc(C3=NNC(=O)CC3)cc21 | inactive | –
63 | CCOC(=O)c1sc(N(Cc2ccccc2)C(=O)CN2C(=O)CN(C)C2=O)nc1C | 15.8 µM (active) | –
64 | COc1ccc(-n2c(=O)c(-c3ccc(F)cc3)nc3cncnc32)cc1 | inactive | –
65 | Cc1[nH]c(N)nc(=S)c1CCC(=O)O | – | 3.33% [at 11.4 µM]
66 | O=c1c(-c2ccc(Cl)cc2)nc2cnc(N3CCOCC3)nc2n1C1CC1 | inactive | –
67 | CCCn1nc2cc(C(=O)NC3CCCc4ccccc43)ccc2c1OCC (centres undefined) | 28.2 µM (active) | –
68 | Cc1cc(NC(=O)CCCC(=O)OCC(F)(F)C(F)F)cc(C)c1C(=O)O | inactive | –
69 | COC(=O)[C@H](C)[C@H]1C[C@]1(C)[C@H](NC(=O)OCc1ccccc1)c1ccccc1 | 0.251 µM (active) | –
70 | CC(=O)c1ccc(NC(=O)C2(c3ccccc3)CCOCC2)cc1 | 14.1 µM (active) | –
71 | Cn1c(=O)c(-c2cccs2)nc2cncnc21 | inactive | –
72 | Cc1[nH]c2c(C)ccc(C)c2c1CC(=O)O | 0.316 µM (active) | –

Row | SMILES | AC50 | activity, negative = inhibition
73 | Cc1cc(C)nc(NC(=O)/C=C/c2ccc(Cl)cc2Cl)c1 | 15.8 µM (active) | –
74 | Nc1c2c(=O)oc(-c3ccccc3)cc2nn1-c1ccccc1 | 14.1 µM (active) | –
75 | NS(=O)(=O)c1cc2c(cc1Cl)=NC(CCC(=O)O)=NS=2(=O)O | – | 22.1% [at 11.4 µM]
76 | O=C(c1cccc(F)c1)N1CCC2(CCN(Cc3nccs3)CC2)CC1 | 1.58 µM (active) | –
77 | COc1ncc2nc(-c3cccs3)c(=O)n(C)c2n1 | inactive | –
78 | CCOC(=O)CC1C(=O)NCCN1S(=O)(=O)c1ccc(Cl)c(Cl)c1 (centres undefined) | 11.2 µM (active) | –
79 | O=C(CN(Cc1ccco1)C(=O)c1ccccc1)Nc1ccc(Cl)c(Cl)c1 | 3.16 µM (active) | –
80 | N#Cc1ccc(C(=O)Nc2ccc(N3CCN(C(=O)c4ccco4)CC3)cc2)c(F)c1 | inactive | –
81 | Cc1ccc(SCCNC(=S)Nc2ccc(C)c(C)c2)cc1 | 3.16 µM (active) | –
82 | CCNc1ncc2nc(-c3cn(C)c4ccccc34)c(=O)n(Cc3ccc(F)cc3)c2n1 | inactive | –
83 | O=C(NCc1ccccc1)C(c1ccc(F)cc1)N(Cc1ccco1)C(=O)c1ccccn1 (centres undefined) | 4.47 µM (active) | –
84 | FC(F)(F)c1ccccc1-c1ccc2ncnc(NC3CCNCC3)c2c1 | 3.98 µM (active) | –
85 | COCCCN=CC1=C(O)CC(C)(C)CC1=O | inactive | –
86 | Cc1cc(Cc2c(C)c(C)c(Cc3cc(C)cc(C(C)(C)C)c3O)c(C)c2C)c(O)c(C(C)(C)C)c1 | – | 37.4% [at 11.4 µM]
87 | O=C(O)[C@@H]1[C@@H]2C[C@H]3c4[nH]c5ccccc5c4CCN3C[C@@H]2CC[C@@H]1O | inactive | –
88 | COc1cccc(-c2nccc(NCc3cccc(C)c3)n2)c1 | 6.31 µM (active) | –
89 | CN1CCN(c2ncc3nc(-c4cc(F)cc(F)c4)c(=O)n(CCc4ccccc4)c3n2)CC1 | inactive | –
90 | COc1ccc(CNC(=O)C2CC(c3ccc(OC)cc3)=NO2)cc1 (centres undefined) | inactive | –
91 | O=[N+]([O-])c1cccc(-c2nc(-c3ccccc3)c(-c3cccs3)[nH]2)c1 | 2.51 µM (active) | –
92 | COc1ccc(C(O)P(=O)(OC(C)C)OC(C)C)cc1OC (centres undefined) | 3.55 µM (active) | –
93 | CCOC(=O)c1ccccc1Oc1c(F)c(F)nc(NCCO)c1F | 2.51 µM (active) | –
94 | CO/N=C(\C(=O)N[C@@H]1C(=O)N2C(C(=O)O)=C(COC(N)=O)CS[C@@H]12)c1ccco1 | – | 3.25% [at 25.6 µM]

From PubChem BioAssay AID1851 (National Center for Advancing Translational Sciences (NCATS), 2009)
